Structures are written as SMILES. “And” between values parts separate entries of the source, which are not always exact repeats. Equal values may be shown once. The campaign covered roughly 300,000 compounds. About 37,000 (12%) were called active. What follows is part of a selection rich in actives, with near analogues and random picks from the rest. Values without a mark were called inactive. No stated cut-off is given here; in the data, active means max response mostly above about 13% (no sharp cut-off); inactive means mostly below about 14%.

Data on 61 compounds can be found in PubChem BioAssay AID2314 (National Center for Advancing Translational Sciences (NCATS), 2010).

The assay is described as follows: Cycloheximide Counterscreen for Small Molecule Inhibitors of Shiga Toxin. Further: read at 38.3 µM for the half of the compounds with a filed dose; 0% is about no effect. The settings on record: cell reporter, cycloheximide protein synthesis inhibition counterscreen; hits give high values.
With `O=C(Nc1cc2ccccc2oc1=O)C1CCCCC1`, the max response was 34.2% (active).

Consider `CCOc1ccc(N/C=C/C(=O)c2ccccc2)cc1`, for which the max response was 38.2% (active).

For `COCCCNCCOCCOc1ccc(Cl)cc1Br`, the max response was -3.84%.

For the compound `COC(=O)C1=C(O)/C(=C/c2ccc(OCC(=O)Nc3ccccc3)cc2)N=C1C`, the max response is -5.16%.

For the compound `Cc1cc(C)c(SCCc2ccncc2)c(C)c1`, the max response was 1.01%.

Consider `CCOC(=O)c1sc(NC(=O)c2ccncc2)nc1C`, for which the max response was 0.888%.

Consider `COc1ccc(C(=O)NCc2cn3ccccc3n2)cc1`, for which the max response was -1.44%.

For the compound `COc1ccc(C(=O)N2CCC(C(=O)Nc3ccc(C)cc3)CC2)cc1`, the max response is 4.42%.

On to `O=C(COc1ccc(Cl)cc1)NCc1nnc(SCC(=O)NCC2CCCO2)o1` (stereo unspecified), for which the max response is 1.5%.

As for `CN1CCNC(=O)C1CC(=O)NCCC1=CCCCC1` (stereo unspecified), the max response is 6.87%.

`COc1ccccc1C(=O)Nn1cnnc1`: the max response is -2.95%.

Turning to `Cc1cc(C(=O)NCCc2ccc(Cl)cc2)c(C)o1`, the max response was 49.4% (active).

`O=c1c2cc(-c3ccccc3)sc2nc2n1N=C(c1cccs1)CS2`: the max response is 57% (active).

For `CCN(CC)Cc1cc(C(C)=O)ccc1O`, the max response is -3.77%.

Take `CCc1nnc(NC(=O)[C@@H](NC(=O)c2cccc(C)c2)C(C)C)s1`: the max response was -2.22%.

Consider `CS(=O)(=O)N(CC(=O)N/N=C/c1ccccn1)c1ccc(Oc2ccccc2)cc1`, for which the max response is 8.35%.

Consider `CCOC(=O)c1oc2ccccc2c1NC(=O)c1cccs1`, for which the max response was -3.1%.

As to `O=C(Cc1ccccc1)N/N=C/c1ccc(Cl)cc1Cl`, the max response was 12%.

As to `O=C(Nc1ccccc1)c1ccc2c(c1)OCO2`, the max response is 29% (active).

Consider `COC(=O)c1c(C)oc(C)c1S(=O)(=O)Nc1ccc(C(C)C)cc1`, for which the max response is -1.83%.

Regarding `Cc1cccc(NC(=S)Nc2ccc3cn[nH]c3c2)c1`, the max response is 7.4%.

In the case of `Cc1ccc(NC(=O)/C(=C\c2ccccc2)NC(=O)c2ccco2)cc1`, the max response was 0.86%.

Take `CC1CCCCN1CCCNC(=O)Cn1ncc2c([nH]c3ccccc32)c1=O` (stereo unspecified): the max response was -1.43%.

Take `CCc1cccc(C)c1N1C(=O)CN(Cc2ccccc2)C1=S`: the max response was -2.45%.

Turning to `CSc1cccc(NC(=S)N(C(C)C)C(C)c2ccccn2)c1` (stereo unspecified), the max response was 9.01%.

`CCn1cc(CN2CCN(CC(C)(C)C)C(CCO)C2)c2ccccc21` (stereo unspecified): the max response was -2.82%.

With `c1ccc(-n2nc3ccccc3n2)cc1`, the max response was 10.4%.

As to `O=S(=O)(c1ccc(F)cc1)N1CCN=C1SCc1cccc(F)c1`, the max response was 7.74%.

For the compound `Cc1ccnc(NC(=O)c2ccc(Cl)c([N+](=O)[O-])c2)c1`, the max response was 28.9% (active).

With `COc1ccccc1-c1nnc(SCC(=O)Nc2cc(C)on2)o1`, the max response is 2.69%.

In the case of `O/N=C(\C[n+]1ccccc1)c1ccc(Br)cc1`, the max response is -6.18%.

As to `NC(=O)c1sc2nc3c(c(-c4ccccc4)c2c1N)CCC3`, the max response is -2.08%.

With `O=C(CN1C(=O)COc2ccccc21)NCCN1CCc2ccccc2C1`, the max response is 4.27%.

Regarding `CCN1C(=O)/C(=C2/Sc3ccccc3N2CCCS(=O)(=O)O)SC1=S`, the max response is -1.1% and 2.76%.

Regarding `COc1cccc(CN(C)CC(O)COC(c2ccccc2)c2ccccc2C)c1` (stereo unspecified), the max response is -4.62%.

As to `CCN(CC)CCNC(=O)CCCCCn1c(=O)[nH]c2cc(C(=O)OC)ccc2c1=O`, the max response was -5.11%.

Take `CCn1c2ccccc2c2cc(NC(=O)COC(=O)c3ccccc3Br)ccc21`: the max response was 1.49%.

`S=c1[nH]nc(NCCc2ccccc2)s1`: the max response is -2.47%.

For the compound `Cc1cc(C)nc(N(C#N)CC(=O)Nc2ccccc2)n1`, the max response is -2.23%.

As to `COC(=O)c1cc(NC(=O)C2C3C=CC(C3)C2C(=O)O)cc(C(=O)OC)c1` (stereo unspecified), the max response is -3.42%.

On to `COc1ccc(-c2n[nH]c3c2CN(C(=O)c2ccc(F)cc2)CC3)cc1`, for which the max response is 9.17%.

In the case of `Cc1ccc(NC(=O)CN2C(=O)NC(C)(c3ccc(Cl)cc3)C2=O)c(Br)c1` (stereo unspecified), the max response was -5.49%.

Consider `O=C(O)CC/C(=N\NC(=O)c1ccc(F)cc1)c1ccc(Br)cc1`, for which the max response was 35% (active).

As to `Cc1ccc(NC(=O)[C@H](Cc2ccccc2)NC(=O)C2CCNCC2)cc1`, the max response is -1.28%.

In the case of `COc1ccc(Nc2nnc(C)c3ccccc23)cc1`, the max response is 29.8% (active).

Regarding `O=S(=O)(NC1CCCC1)c1ccc(-n2cnnn2)cc1`, the max response is -3.31%.

As to `COC(=O)Cc1cnc(NC(=O)CSc2nc(C(C)C)cc(=O)[nH]2)s1`, the max response was -1.1%.

Take `COc1ccc(C(CCN2CCOCC2)c2c(OC)cc(OC)c3c2OC(=O)CC3c2ccc(OC)cc2)cc1` (stereo unspecified): the max response was 3.67%.

Regarding `Cc1cccc(N2CCN(C(=O)CCS(=O)(=O)c3ccc4c(c3)NC(=O)C(C)S4)CC2)c1C` (stereo unspecified), the max response is -1.44%.

With `COc1cccc(C(=O)NCCSc2ccc(Br)cc2)c1`, the max response was 3.16%.

On to `O=C(Nc1ccc(-c2ccc3nncn3n2)cc1)C1CCCCC1`, for which the max response is 16% (active).

As for `COc1ccc(NC(=O)/C(Cl)=C(/Cl)S(=O)Cc2ccc(C)cc2)cn1` (stereo unspecified), the max response is -12.1%.

In the case of `Cc1cccc(C2c3[nH]c4ccccc4c3CCN2C(=O)c2cc(-c3cccn3C)n[nH]2)n1` (stereo unspecified), the max response was -3.03%.

Turning to `Cc1cc(C)nc(NC(=O)Nc2ccccc2C(F)(F)F)n1`, the max response was 25.8% (active).

Regarding `O=C(CN1CCN(c2ncccn2)CC1)Nc1ccccc1C(F)(F)F`, the max response is -6.89%.

`COC(=O)C(CC(C)C)NS(=O)(=O)c1cc(Br)ccc1Br` (stereo unspecified): the max response is -8.13%.

On to `Cc1cccc(CSc2nnc(Cn3c(=O)sc4ccccc43)n2C)c1`, for which the max response is -3.59%.

On to `CC1CCCCC1NC(=O)/C(C#N)=C/C=C/c1ccccc1[N+](=O)[O-]` (stereo unspecified), for which the max response is 32.9% (active).

Take `CCc1c(C)nc2cc(-c3cccs3)[nH]n2c1=O`: the max response was 29.6% (active).

As to `O=C(CCN1C(=O)c2ccncc2C1=O)Nc1ccc2c(c1)OCCO2`, the max response was 1.67%.

In the case of `COc1ccc(C(=O)Nc2nncs2)c(OC)c1`, the max response is 34.6% (active).
